Reference: PubChem BioAssay (NCI)
Compounds without any hit were thinned out: in the full panel of roughly 83,000, 20% have a hit.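 Single-concentration screen, 48 h exposure, 96-well plates. Endpoint: percent growth. Below 10 = active.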 Unmarked numbers belong to inactive results. Calls of active or inactive are those of the source.

Columns and labels:
Test in all cases: NCI-60 one-dose screen, 48 h (100 = growth as untreated, 0 = no growth, -100 = all killed)
Details in all cases: 10 µM unless noted
SK-MEL-2 melanoma = tested on: SK-MEL-2 melanoma
EKVX NSCLC = tested on: EKVX NSCLC
SN12C renal = tested on: SN12C renal
UO-31 renal = tested on: UO-31 renal
TK-10 renal = tested on: TK-10 renal
ACHN renal = tested on: ACHN renal
CAKI-1 renal = tested on: CAKI-1 renal
A498 renal = tested on: A498 renal
CCRF-CEM leukemia = tested on: CCRF-CEM leukemia
MOLT-4 leukemia = tested on: MOLT-4 leukemia
SR leukemia = tested on: SR leukemia
RPMI-8226 leukemia = tested on: RPMI-8226 leukemia
OVCAR-8 ovarian = tested on: OVCAR-8 ovarian
OVCAR-5 ovarian = tested on: OVCAR-5 ovarian
OVCAR-4 ovarian = tested on: OVCAR-4 ovarian
SK-OV-3 ovarian = tested on: SK-OV-3 ovarian
IGROV1 ovarian = tested on: IGROV1 ovarian
OVCAR-3 ovarian = tested on: OVCAR-3 ovarian
HS 578T breast = tested on: HS 578T breast
NCI/ADR-RES ovarian = tested on: NCI/ADR-RES ovarian

| SMILES | growth (SK-MEL-2 melanoma) | growth (EKVX NSCLC) | growth (SN12C renal) | growth (UO-31 renal) | growth (TK-10 renal) | growth (ACHN renal) | growth (CAKI-1 renal) | growth (A498 renal) | growth (CCRF-CEM leukemia) | growth (MOLT-4 leukemia) | growth (SR leukemia) | growth (RPMI-8226 leukemia) | growth (OVCAR-8 ovarian) | growth (OVCAR-5 ovarian) | growth (OVCAR-4 ovarian) | growth (SK-OV-3 ovarian) | growth (IGROV1 ovarian) | growth (OVCAR-3 ovarian) | growth (HS 578T breast) | growth (NCI/ADR-RES ovarian) |
| --- | --- | --- | --- | --- | --- | --- | --- | --- | --- | --- | --- | --- | --- | --- | --- | --- | --- | --- | --- | --- |
| COC(=O)[C@H]1Cc2c([nH]c3ccccc23)[C@H](c2ccc3c(c2)OCO3)N1 | 113% | 95.5% | 100% | 80.2% | 96% | 98.4% | 82.3% | 97.5% | 96.4% | 100% | 103% | 97.5% | 103% | 100% | 94% | 102% | 90.6% | 99.7% | 102% | 99.8% |
| CCOC(=O)c1cnc2sc(-c3ccc(OC)cc3)nc2c1Cl | 102% | 90.4% | 102% | 78.8% | 145% | 105% | 95% | 86.8% | 96.4% | 97.3% | 96.8% | 93.1% | 112% | 118% | 86.9% | 121% | 102% | 108% | 89.3% | 90% |
| c1ccc2c(-c3cnn4cc(-c5ccc(N6CCNCC6)cc5)cnc34)ccnc2c1 | -59.2% (active) | -37.3% (active) | -75.5% (active) | -93.4% (active) | -74.8% (active) | -99.3% (active) | -99.6% (active) | -87% (active) | -48.2% (active) | -28.7% (active) | -19.1% (active) | -52.8% (active) | -46.9% (active) | -85.3% (active) | -65.8% (active) | -86.4% (active) | -79.7% (active) | -83.2% (active) | -68.7% (active) | -42.5% (active) |
| CCCS(=O)(=O)Nc1cccc(Nc2ncnc3cc(NC(=O)CCl)ccc23)c1Cl | -32.1% (active) | -14.9% (active) | -76% (active) | -95% (active) | -36.4% (active) | -94.4% (active) | -74.6% (active) | 9.01% (active) | 3.74% (active) | 4.33% (active) | 2.37% (active) | -32.1% (active) | 0.271% (active) | -65% (active) | -38.3% (active) | -4.59% (active) | -52.6% (active) | -85.3% (active) | 10.5% | 49.9% |
| O=C(Nc1ccccc1CNc1nc(Nc2ccc(OCCN3CCCC3)cc2)ncc1Cl)NC1CCCCC1 | 115% | 95% | 88.1% | 56.3% | 116% | 78.2% | 94.3% | 75.3% | 12% | 72.3% | 5.48% (active) | 60.8% | 57.5% | 114% | 46.6% | 104% | 88.1% | 99.5% | 85.2% | 74% |
| C[C@@H]1N=C(c2ccc(Cl)cc2Cl)Nc2nc3ccccn3c2C1=O | 38.2% | 82.5% | 75.8% | 52.4% | 74.5% | 60.2% | 47.2% | 60.7% | 56.6% | 50.4% | 33% | 75.2% | 68.1% | 91.2% | 89.5% | 50.1% | 41.9% | 2.44% (active) | 52% | 44.5% |
| Cc1cc(C(=O)Nc2cc(Nc3ncccc3-c3ncnc4nc[nH]c34)ccc2F)cc(C(C)(C)C#N)c1 | 8.76% (active) | 56% | 50.6% | 10.1% | 60.8% | 30.5% | 25.1% | -22.8% (active) | 42.4% | 53.2% | 32.1% | 24% | 39.9% | 30.3% | 53.2% | 87% | 3.72% (active) | 52.1% | 44.6% | 49.9% |
| CN1CCN(Cc2ccc(NC(=O)c3cncc(C#Cc4cnc(N)c5ncccc45)c3)cc2Cl)CC1 | 56.5% | 106% | 92.5% | 64.7% | 104% | 41.8% | 73.5% | 104% | -2.07% (active) | 83% | -1.93% (active) | 73.1% | 101% | 95.1% | 104% | 109% | 110% | 116% | 80.1% | 74.9% |
